Results published in PubChem BioAssay AID1159580 (chemical genetic matrix, 2015).
The campaign covered roughly 5,500 compounds. About 2,000 (36%) were called active. Roughly 18% stayed inconclusive and do not appear here. Rule as the data show it: active = normalized growth mostly below about 0.91 (no sharp cut-off); inconclusive = no clear call, values can overlap the other calls; inactive = mostly above about 0.92. The list shows a part of the results.

Assay: chemical genetic growth profiling, strain panel (AID 1159580);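 also: tested at 20 µM; growth read once vehicle control cultures reached saturation at 30 °C; 1 = growth at the plate median or of vehicle wells; lower values mean less growth of the strain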
Details: growth OD

Measured: normalized growth

C[C@@H]([C@H](O)c1ccccc1)N(C)C
inactive: S. cerevisiae deletion strains, locus YAL013W, strain DEP1, active compounds read low 1.01 | S. cerevisiae deletion strains, locus YAL021C, strain ccr4, active compounds read low 1.01 | S. cerevisiae deletion strains, locus YAL026C, strain drs2, active compounds read low 1.01 | S. cerevisiae deletion strains, locus YAL030W, strain snc1, active compounds read low 1.02 | S. cerevisiae deletion strains, locus YBL061C, strain skt5, active compounds read low 1.01 | S. cerevisiae deletion strains, locus YBR009C, strain hhf1, active compounds read low 1.01 | S. cerevisiae deletion strains, locus YBR021W, strain FUR4, active compounds read low 0.983 | S. cerevisiae deletion strains, locus YBR023C, strain chs3, active compounds read low 1.01 | S. cerevisiae deletion strains, locus YBR171W, strain sec66, active compounds read low 1.03 | S. cerevisiae deletion strains, locus YBR229C, strain ROT2, active compounds read low 1 | S. cerevisiae deletion strains, locus YBR231C, strain swc5, active compounds read low 1.01 | S. cerevisiae deletion strains, locus YBR279W, strain paf1, active compounds read low 1.02 | S. cerevisiae deletion strains, locus YCL011C, strain gbp2, active compounds read low 1.01 | S. cerevisiae deletion strains, locus YCL016C, strain dcc1, active compounds read low 1.01 | S. cerevisiae deletion strains, locus YCL029C, strain bik1, active compounds read low 1 | S. cerevisiae deletion strains, locus YCL061C, strain MRC1, active compounds read low 1.01 | S. cerevisiae deletion strains, locus YCL069W, strain vba3, active compounds read low 1.01 | S. cerevisiae deletion strains, locus YCR088W, strain abp1, active compounds read low 1.01 | S. cerevisiae deletion strains, locus YDL005C, strain med2, active compounds read low 1.02 | S. cerevisiae deletion strains, locus YDL035C, strain GPR1, active compounds read low 1.02 | S. cerevisiae deletion strains, locus YDL040C, strain nat1, active compounds read low 1.02 | S. cerevisiae deletion strains, locus YDL074C, strain BRE1, active compounds read low 0.999 | S. cerevisiae deletion strains, locus YDL101C, strain DUN1, active compounds read low 1 | S. cerevisiae deletion strains, locus YDL134C, strain PPH21, active compounds read low 1 | S. cerevisiae deletion strains, locus YDL185W, strain tfp1, active compounds read low 1.01 | S. cerevisiae deletion strains, locus YDL192W, strain arf1, active compounds read low 1.02 | S. cerevisiae deletion strains, locus YDR001C, strain nth1, active compounds read low 1.01 | S. cerevisiae deletion strains, locus YDR069C, strain doa4, active compounds read low 1.03 | S. cerevisiae deletion strains, locus YDR101C, strain arx1, active compounds read low 0.981 | S. cerevisiae deletion strains, locus YDR137W, strain rgp1, active compounds read low 0.984 | S. cerevisiae deletion strains, locus YDR150W, strain NUM1, active compounds read low 1.01 | S. cerevisiae deletion strains, locus YDR159W, strain sac3, active compounds read low 1.03 | S. cerevisiae deletion strains, locus YDR162C, strain NBP2, active compounds read low 1.02 | S. cerevisiae deletion strains, locus YDR195W, strain ref2 1.01 | S. cerevisiae deletion strains, locus YDR297W, strain sur2, active compounds read low 1.01 | S. cerevisiae deletion strains, locus YDR318W, strain mcm21, active compounds read low 1.01 | S. cerevisiae deletion strains, locus YDR334W, strain swr1, active compounds read low 1.02 | S. cerevisiae deletion strains, locus YDR335W, strain msn5, active compounds read low 1.03 | S. cerevisiae deletion strains, locus YDR388W, active compounds read low 1.01 | S. cerevisiae deletion strains, locus YDR392W, strain spt3, active compounds read low 1.03 | S. cerevisiae deletion strains, locus YDR502C, strain sam2, active compounds read low 1.01 | S. cerevisiae deletion strains, locus YEL003W, strain gim4, active compounds read low 1.02 | S. cerevisiae deletion strains, locus YEL037C, strain rad23, active compounds read low 1.01 | S. cerevisiae deletion strains, locus YEL061C, strain CIN8 (second series), active compounds read low 1.01 | S. cerevisiae deletion strains, locus YEL061C, strain CIN8, active compounds read low 1.01 | S. cerevisiae deletion strains, locus YER015W, strain faa2, active compounds read low 1.01 | S. cerevisiae deletion strains, locus YER016W, strain bim1, active compounds read low 1.02 | S. cerevisiae deletion strains, locus YER110C, active compounds read low 1.01 | S. cerevisiae deletion strains, locus YER111C, strain swi4, active compounds read low 1.01 | S. cerevisiae deletion strains, locus YER155C, strain BEM2 (second series), active compounds read low 1.03 | S. cerevisiae deletion strains, locus YER155C, strain BEM2, active compounds read low 1 | S. cerevisiae deletion strains, locus YER167W, strain BCK2, active compounds read low 1.01 | S. cerevisiae deletion strains, locus YFR010W, strain ubp6, active compounds read low 1.02 | S. cerevisiae deletion strains, locus YGL078C, strain dbp3, active compounds read low 1.01 | S. cerevisiae deletion strains, locus YGL086W, strain mad1, active compounds read low 0.997 | S. cerevisiae deletion strains, locus YGL167C, strain pmr1, active compounds read low 0.956 | S. cerevisiae deletion strains, locus YGL173C, strain kem1, active compounds read low 1.01 | S. cerevisiae deletion strains, locus YGL227W, strain vid30, active compounds read low 1.01 | S. cerevisiae deletion strains, locus YGL240W, strain doc1, active compounds read low 1.01 | S. cerevisiae deletion strains, locus YGL248W, strain PDE1, active compounds read low 1 | S. cerevisiae deletion strains, locus YGL253W, strain hxk2, active compounds read low 1.02 | S. cerevisiae deletion strains, locus YGR078C, strain PAC10, active compounds read low 1.02 | S. cerevisiae deletion strains, locus YGR135W, strain pre9, active compounds read low 1.03 | S. cerevisiae deletion strains, locus YGR252W, strain gcn5, active compounds read low 1.02 | S. cerevisiae deletion strains, locus YHR013C, strain ard1, active compounds read low 1.05 | S. cerevisiae deletion strains, locus YHR027C, strain rpn1, active compounds read low 1.01 | S. cerevisiae deletion strains, locus YHR030C, strain SLT2, active compounds read low 1.02 | S. cerevisiae deletion strains, locus YHR079C, strain IRE1 (second series), active compounds read low 1.01 | S. cerevisiae deletion strains, locus YHR094C, strain hxt1, active compounds read low 1.01 | S. cerevisiae deletion strains, locus YHR129C, strain ARP1, active compounds read low 1.01 | S. cerevisiae deletion strains, locus YHR142W, strain chs7, active compounds read low 1.01 | S. cerevisiae deletion strains, locus YHR200W, strain rpn10, active compounds read low 1 | S. cerevisiae deletion strains, locus YIL066C, strain RNR3, active compounds read low 1 | S. cerevisiae deletion strains, locus YIL073C, strain SPO22, active compounds read low 1.05 | S. cerevisiae deletion strains, locus YIL125W, strain kgd1, active compounds read low 1 | S. cerevisiae deletion strains, locus YIR030C, strain dcg1, active compounds read low 1.01 | S. cerevisiae deletion strains, locus YJL092W, strain hpr5, active compounds read low 1.01 | S. cerevisiae deletion strains, locus YJL095W, strain BCK1 (second series), active compounds read low 1.02 | S. cerevisiae deletion strains, locus YJL095W, strain BCK1, active compounds read low 0.996 | S. cerevisiae deletion strains, locus YJL115W, strain asf1, active compounds read low 1.02 | S. cerevisiae deletion strains, locus YJL129C, strain trk1, active compounds read low 1.03 | S. cerevisiae deletion strains, locus YJL134W, strain LCB3, active compounds read low 1.01 | S. cerevisiae deletion strains, locus YJL154C, strain vps35, active compounds read low 1.02 | S. cerevisiae deletion strains, locus YJL164C, strain tpk1, active compounds read low 1.02 | S. cerevisiae deletion strains, locus YJL166W, strain qcr8, active compounds read low 1.02 | S. cerevisiae deletion strains, locus YJL168C, strain set2, active compounds read low 1 | S. cerevisiae deletion strains, locus YJL187C, strain SWE1 (second series), active compounds read low 0.993 | S. cerevisiae deletion strains, locus YJL187C, strain SWE1, active compounds read low 1.02 | S. cerevisiae deletion strains, locus YJR043C, strain POL32, active compounds read low 1.01 | S. cerevisiae deletion strains, locus YJR075W, strain HOC1, active compounds read low 1 | S. cerevisiae deletion strains, locus YKL009W, strain mrt4, active compounds read low 1.02 | S. cerevisiae deletion strains, locus YKL068W, active compounds read low 1 | S. cerevisiae deletion strains, locus YKL085W, strain MDH1 (second series), active compounds read low 1.02 | S. cerevisiae deletion strains, locus YKL085W, strain MDH1, active compounds read low 1.02 | S. cerevisiae deletion strains, locus YKL160W, strain elf1, active compounds read low 1.01 | S. cerevisiae deletion strains, locus YKL190W, strain CNB1, active compounds read low 1.02 | S. cerevisiae deletion strains, locus YKR001C, strain vps1, active compounds read low 1 | S. cerevisiae deletion strains, locus YKR026C, strain gcn3, active compounds read low 1.01 | S. cerevisiae deletion strains, locus YKR091W, strain srl3, active compounds read low 1.01 | S. cerevisiae deletion strains, locus YLL001W, strain dnm1, active compounds read low 1.01 | S. cerevisiae deletion strains, locus YLL026W, active compounds read low 1.01 | S. cerevisiae deletion strains, locus YLL041C, strain sdh2, active compounds read low 1.02 | S. cerevisiae deletion strains, locus YLR027C, strain aat2, active compounds read low 1.01 | S. cerevisiae deletion strains, locus YLR039C, strain RIC1, active compounds read low 1.03 | S. cerevisiae deletion strains, locus YLR058C, strain SHM2, active compounds read low 1.01 | S. cerevisiae deletion strains, locus YLR102C, strain apc9, active compounds read low 1 | S. cerevisiae deletion strains, locus YLR221C, strain rsa3, active compounds read low 1.01 | S. cerevisiae deletion strains, locus YLR258W, strain gsy2, active compounds read low 1.01 | S. cerevisiae deletion strains, locus YLR262C, strain YPT6 (second series), active compounds read low 1 | S. cerevisiae deletion strains, locus YLR262C, strain YPT6, active compounds read low 1 | S. cerevisiae deletion strains, locus YLR268W, strain sec22, active compounds read low 1.01 | S. cerevisiae deletion strains, locus YLR320W, strain mms22, active compounds read low 1.02 | S. cerevisiae deletion strains, locus YLR330W, strain CHS5, active compounds read low 1.01 | S. cerevisiae deletion strains, locus YLR342W, strain FKS1 (second series), active compounds read low 1.03 | S. cerevisiae deletion strains, locus YLR342W, strain FKS1, active compounds read low 1.02 | S. cerevisiae deletion strains, locus YLR357W, strain rsc2, active compounds read low 1.04 | S. cerevisiae deletion strains, locus YLR370C, strain arc18, active compounds read low 1.01 | S. cerevisiae deletion strains, locus YLR371W, strain rom2, active compounds read low 1 | S. cerevisiae deletion strains, locus YLR384C, strain iki3, active compounds read low 1.02 | S. cerevisiae deletion strains, locus YLR418C, strain cdc73, active compounds read low 1.04 | S. cerevisiae deletion strains, locus YML016C, strain PPZ1, active compounds read low 1.01 | S. cerevisiae deletion strains, locus YML032C, strain rad52, active compounds read low 1 | S. cerevisiae deletion strains, locus YML120C, strain ndi1, active compounds read low 1.02 | S. cerevisiae deletion strains, locus YML124C, strain tub3, active compounds read low 1.01 | S. cerevisiae deletion strains, locus YMR058W, strain fet3, active compounds read low 1.02 | S. cerevisiae deletion strains, locus YMR078C, strain ctf18, active compounds read low 1.01 | S. cerevisiae deletion strains, locus YMR125W, strain sto1, active compounds read low 1.02 | S. cerevisiae deletion strains, locus YMR129W, active compounds read low 1.02 | S. cerevisiae deletion strains, locus YMR205C, strain PFK2, active compounds read low 1.02 | S. cerevisiae deletion strains, locus YMR223W, strain ubp8, active compounds read low 1.04 | S. cerevisiae deletion strains, locus YMR231W, strain pep5, active compounds read low 1.01 | S. cerevisiae deletion strains, locus YMR307W, strain GAS1, active compounds read low 1.02 | S. cerevisiae deletion strains, locus YNL067W, strain RPL9B, active compounds read low 0.999 | S. cerevisiae deletion strains, locus YNL071W, strain lat1, active compounds read low 1.01 | S. cerevisiae deletion strains, locus YNL153C, strain GIM3, active compounds read low 0.985 | S. cerevisiae deletion strains, locus YNL209W, strain ssb2, active compounds read low 1.02 | S. cerevisiae deletion strains, locus YNL233W, strain BNI4, active compounds read low 0.982 | S. cerevisiae deletion strains, locus YNL248C, strain rpa49, active compounds read low 1 | S. cerevisiae deletion strains, locus YNL250W, strain rad50, active compounds read low 1.05 | S. cerevisiae deletion strains, locus YNL271C, strain bni1, active compounds read low 1.01 | S. cerevisiae deletion strains, locus YNL298W, strain CLA4, active compounds read low 1.02 | S. cerevisiae deletion strains, locus YNL307C, strain MCK1, active compounds read low 1.01 | S. cerevisiae deletion strains, locus YNL322C, strain KRE1 (second series), active compounds read low 1 | S. cerevisiae deletion strains, locus YNR049C, strain mso1, active compounds read low 1.01 | S. cerevisiae deletion strains, locus YNR052C, strain pop2, active compounds read low 1 | S. cerevisiae deletion strains, locus YOL006C, strain TOP1, active compounds read low 1 | S. cerevisiae deletion strains, locus YOL012C, strain htz1 0.634 | S. cerevisiae deletion strains, locus YOL147C, strain pex11, active compounds read low 1.01 | S. cerevisiae deletion strains, locus YOR001W, strain rrp6, active compounds read low 1.01 | S. cerevisiae deletion strains, locus YOR061W, strain CKA2, active compounds read low 1.01 | S. cerevisiae deletion strains, locus YOR069W, strain VPS5, active compounds read low 1 | S. cerevisiae deletion strains, locus YOR070C, strain gyp1, active compounds read low 1.02 | S. cerevisiae deletion strains, locus YOR080W, strain dia2, active compounds read low 1.03 | S. cerevisiae deletion strains, locus YOR083W, strain WHI5, active compounds read low 1.02 | S. cerevisiae deletion strains, locus YOR106W, strain vam3, active compounds read low 1.01 | S. cerevisiae deletion strains, locus YOR136W, strain idh2, active compounds read low 1 | S. cerevisiae deletion strains, locus YOR144C, strain elg1, active compounds read low 1.01 | S. cerevisiae deletion strains, locus YOR184W, strain ser1, active compounds read low 1.01 | S. cerevisiae deletion strains, locus YOR265W, strain rbl2, active compounds read low 1.02 | S. cerevisiae deletion strains, locus YOR270C, strain vph1, active compounds read low 1.03 | S. cerevisiae deletion strains, locus YOR290C, strain snf2, active compounds read low 1.01 | S. cerevisiae deletion strains, locus YOR316C, strain cot1, active compounds read low 1.01 | S. cerevisiae deletion strains, locus YPL051W, strain arl3, active compounds read low 1.01 | S. cerevisiae deletion strains, locus YPL078C, strain atp4, active compounds read low 1.02 | S. cerevisiae deletion strains, locus YPL106C, strain sse1, active compounds read low 1.03 | S. cerevisiae deletion strains, locus YPL240C, strain hsp82, active compounds read low 1.02 | S. cerevisiae deletion strains, locus YPR119W, strain clb2, active compounds read low 1.01 | S. cerevisiae deletion strains, locus YPR141C, strain kar3, active compounds read low 1 | S. cerevisiae deletion strains, locus YPR163C, strain tif3, active compounds read low 1.01 | S. cerevisiae deletion strains, locus YPR167C, strain met16, active compounds read low 1 | S. cerevisiae deletion strains, strain wtn01, active compounds read low 1.01 | S. cerevisiae strains, strain wild type, active compounds read low 1.01
